Experimental data published in PubChem BioAssay (Tox21).
Several values for one entry are separate records, joined by “and”; a condition that tells them apart may be missing. Identical values can stand only once. Records with an inconclusive call do not appear. The source holds several records for some structures; these can differ, active in one and inactive in another. Activity calls are given as the source filed them. Unless noted, calls come from the whole dose curve; as a rule, active = well fitted curve in the direction sought with a large enough effect in the repeat runs; inconclusive = weak or mixed curves; inactive = no such curve, though single readings can be large; an effect the other way counts as inactive or inconclusive.

Key:
[1] = qHTS assay to identify small molecule agonists of the TGF-beta/Smad signaling pathway - cell viability counter screen (AID 1346829); note: top concentration of the series differs between compounds; nearly all actives have a fitted effect of over 45% in size
In short: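 In parallel with the Smad reporter read, viability of HEK 293T cells stably carrying SBE-bla is quantified by ATP luminescence following 5 hr compound treatment.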

[2] = qHTS assay to identify small molecule agonists of the TGF-beta/Smad signaling pathway (AID 1346859; active = well fitted activation curve with a large enough effect in the signal ratio in the repeat runs, not every such curve was filed as active; the % refers to the signal ratio; note: series mostly up to about 77 µM)
In short: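 Each well held 4,000 SBE-bla HEK 293T cells incubated overnight before compound addition; 5 hr later the cleavable FRET substrate went on for 2 hr at room temperature, and fluorescence was read at two emissions.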

[3] = biological target: Thyrotropin-releasing hormone receptor (Homo sapiens) (UniProt P34981); experiment: qHTS assay to identify small molecule antagonists of the thyrotropin-releasing hormone receptor (TRHR) signaling pathway (AID 1346877; active = well fitted inhibition curve with a large enough effect in the repeat runs, not every such curve was filed as active; note: series mostly up to about 51 µM)
In short: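 TRHR-expressing HEK293 cells loaded with calcium dye for 2 h at 37 C; compounds pre-incubated 5 min at room temperature before TRH challenge at 1 nM final. Intracellular calcium fluorescence read kinetically for 3 min; 15 concentrations in triplicate.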

[4] = biological target: Thyrotropin-releasing hormone receptor (Homo sapiens) (UniProt P34981); experiment: qHTS assay to identify small molecule agonists of the thyrotropin-releasing hormone receptor (TRHR) signaling pathway (AID 1346891; calls by dose curve; note: series mostly up to about 58 µM)
In short: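 Screening of agonists relied on calcium signalling in HEK293 cells expressing human TRHR: dye loading 2 h at 37 °C preceded compound addition and a 3-min fluorescence time course.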

[5] = Human pregnane X receptor (PXR) small molecule agonists, qHTS cell viability counter screen (AID 1346977); note: nearly all actives have a fitted effect of over 50% in size; note: potency is the fitted concentration of half-maximal effect
In short: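 Tox21 qHTS format; PXR-Luc HepG2, 2,000/well, charcoal-stripped FBS 5%. Cpd exposure 24hr. Read: CellTiter-Fluor fluorescence, multiplexed with luciferase.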

[6] = Caspase-3/7 induction in HepG2 cells by small molecules, qHTS assay (AID 1346978); note: nearly all actives have a fitted effect of over 15% in size
In short: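 Wild-type HepG2 cells (2,000/well) were settled 5 h at 37 C, 5% CO2, then exposed to compounds in DMSO for 17 h. Caspase-3/7 activity was read by luminescence 30 min after adding Caspase-Glo 3/7 reagent at room temperature.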

[7] = Caspase-3/7 induction in CHO-K1 cells by small molecules, qHTS cell viability counter screen (AID 1346979); note: nearly all actives have a fitted effect of over 35% in size
In short: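 CellTiter-Fluor viability check, qHTS format: wild-type CHO-K1, 16hr compound treatment, 1hr reagent incubation, fluorescence read.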

[8] = Caspase-3/7 induction in CHO-K1 cells by small molecules, qHTS assay (AID 1346980); note: nearly all actives have a fitted effect of over 15% in size
In short: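 Wild-type cells were seeded at 1,500 per well and settled 5 hr at 37 C, 5% CO2, then exposed to DMSO-dissolved compounds for 17 hr. Caspase-Glo 3/7 reagent was added, and luminescence was read after 30min at room temperature.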

[9] = Caspase-3/7 induction in HepG2 cells by small molecules, qHTS cell viability counter screen (AID 1346981); note: nearly all actives have a fitted effect of over 30% in size; note: potency is the fitted concentration of half-maximal effect
In short: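 Wild-type HepG2 cells, 2,000/well, settled 5 hr at 37 C, 5% CO2 before compound addition. Viability read by CellTiter-Fluor fluorescence, reagent added after 16 hr compound exposure, then 1 hr at 37C, in the same wells as the caspase read.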

[10] = biological target: Nuclear receptor subfamily 1 group I member 2 (Homo sapiens) (UniProt O75469); experiment: Human pregnane X receptor (PXR) small molecule agonists, qHTS assay (AID 1346982); note: nearly all actives have a fitted effect of over 35% in size; note: potency is the fitted concentration of half-maximal effect
In short: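 PXR-Luc HepG2 reporter cells (CYP3A4-driven luciferase) in 5% charcoal-stripped FBS medium, plated 5 h before compound addition, then treated 24 h at 37C. Luciferase read by ONE-Glo luminescence after 30 min at room temperature.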

[11] = biological target: Cytochrome P450 2D6 (Homo sapiens) (UniProt P10635); experiment: Cytochrome P450 Family 2 Subfamily D Member 6 (CYP2D6) small molecule antagonists: luciferase reporter qHTS assay (AID 1671196); note: nearly all actives have a fitted effect of over 50% in size; note: potency is the fitted concentration of half-maximal effect
In short: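 Cell-free P450-Glo system: CYP2D6 with proluciferin substrate was pre-incubated with compound for 10 min, then reacted with NADPH regeneration for 1 h at room temperature. Luciferin product was detected after 20 min, and data were reported as relative luminescence units.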

[12] = biological target: Cytochrome P450 2C19 (Homo sapiens) (UniProt P33261); experiment: Cytochrome P450 Family 2 Subfamily C Member 19 (CYP2C19) small molecule antagonists: luciferase reporter qHTS assay (AID 1671197); note: nearly all actives have a fitted effect of over 65% in size; note: potency is the fitted concentration of half-maximal effect
In short: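 Compounds were tested on CYP2C19 activity via proluciferin conversion to luciferin. The 37C, 1 h reaction followed NADPH addition; detection reagent stopped it.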

[13] = biological target: Cytochrome P450 2C9 (Homo sapiens) (UniProt P11712); experiment: Cytochrome P450 Family 2 Subfamily C Member 9 (CYP2C9) small molecule antagonists: luciferase reporter qHTS assay (AID 1671198); note: nearly all actives have a fitted effect of over 50% in size; note: potency is the fitted concentration of half-maximal effect
In short: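 CYP2C9 activity was measured with a P450-Glo proluciferin substrate. Enzyme–substrate mix was held with compound for 10 min at room temperature, then NADPH regeneration solution was added for 1 h at 37C. Luciferin product was read as luminescence.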

[14] = biological target: Cytochrome P450 1A2 (Homo sapiens) (UniProt P05177); experiment: Cytochrome P450 Family 1 Subfamily A Member 2 (CYP1A2) small molecule antagonists: luciferase reporter qHTS assay (AID 1671199); note: nearly all actives have a fitted effect of over 50% in size; note: potency is the fitted concentration of half-maximal effect
In short: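 P450-Glo CYP1A2 enzyme–proluciferin substrate mix with compound 10 min at room temperature, then NADPH regeneration 1 h at room temperature. Luciferin detection reagent added, luminescence read after 20 min; furafylline positive control.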

[15] = biological target: Voltage-gated inwardly rectifying potassium channel KCNH2 (Homo sapiens) (UniProt Q12809); experiment: Human Ether-a-go-go-Related Gene (hERG) channel small molecule antagonists: fluorescence cell-based qHTS assay (AID 1671200)
In short: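 Kinetic two-minute fluorescence traces, sampled at 1 s, were collected following thallium stimulus of U2OS cells (1000 per well) that had been cultured overnight at 37 C and loaded with FluxOR II.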

[16] = biological target: Cytochrome P450 3A4 (Homo sapiens) (UniProt P08684); experiment: Cytochrome P450 Family 3 Subfamily A Member 4 (CYP3A4) small molecule antagonists: luciferase reporter qHTS assay (AID 1671201); note: nearly all actives have a fitted effect of over 50% in size; note: potency is the fitted concentration of half-maximal effect
In short: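 Proluciferin-to-luciferin conversion by CYP3A4, NADPH-regenerated, 1 h RT; luminescence read as RLU. Ketoconazole as control.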

[17] = biological target: Nuclear receptor subfamily 1 group I member 2 (Rattus norvegicus) (UniProt Q9R1A7); experiment: Rat pregnane X receptor (rPXR) activation by small molecules, qHTS assay (AID 1346983); details: rPXR luciferase reporter cells, One-Glo luminescence, 24 h; max activation: stronger effect = higher value; note: nearly all actives have a fitted effect of over 20% in size
In short: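 Cell-based rPXR luciferase reporter assay, 2,000 cells per well, rested 5hr at 37 C before compound addition in DMSO, then 24 hr at 37 C. One-Glo reagent was added and luminescence read after 30 min at room temperature.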

[18] = biological target: Nuclear receptor subfamily 1 group I member 2 (Homo sapiens) (UniProt O75469); experiment: CYP3A4 induction through human pregnane X receptor (PXR) by small molecules, qHTS assay (AID 1346984); note: nearly all actives have a fitted effect of over 40% in size
In short: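 DPX-2 HepG2 cells carrying a PXR response element and CYP3A4-promoter luciferase construct, treated with compounds 24 hr at 37C. Then P450-Glo CYP3A4 Luciferin-IPA substrate (3uM final) for 3 hr at 37C, One-Glo added, luminescence read.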

[19] = biological target: Nuclear receptor subfamily 1 group I member 2 (Homo sapiens) (UniProt O75469); experiment: Human pregnane X receptor (PXR) activation by small molecules, qHTS assay (AID 1346985); note: nearly all actives have a fitted effect of over 40% in size
In short: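 DPX-2 cells (HepG2 co-transfected with a PXR response element and a CYP3A4-promoter luciferase construct) were seeded at 2,000 per well, rested 5 hr at 37C, then exposed to DMSO-dissolved compounds for 24 hr. Activation was read as luciferase luminescence.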
% is set by controls: 0 for no effect and ±100 for the full control effect.

Cytochrome P450 3A4 (Homo sapiens), sequence (P08684 whole entry, looked up): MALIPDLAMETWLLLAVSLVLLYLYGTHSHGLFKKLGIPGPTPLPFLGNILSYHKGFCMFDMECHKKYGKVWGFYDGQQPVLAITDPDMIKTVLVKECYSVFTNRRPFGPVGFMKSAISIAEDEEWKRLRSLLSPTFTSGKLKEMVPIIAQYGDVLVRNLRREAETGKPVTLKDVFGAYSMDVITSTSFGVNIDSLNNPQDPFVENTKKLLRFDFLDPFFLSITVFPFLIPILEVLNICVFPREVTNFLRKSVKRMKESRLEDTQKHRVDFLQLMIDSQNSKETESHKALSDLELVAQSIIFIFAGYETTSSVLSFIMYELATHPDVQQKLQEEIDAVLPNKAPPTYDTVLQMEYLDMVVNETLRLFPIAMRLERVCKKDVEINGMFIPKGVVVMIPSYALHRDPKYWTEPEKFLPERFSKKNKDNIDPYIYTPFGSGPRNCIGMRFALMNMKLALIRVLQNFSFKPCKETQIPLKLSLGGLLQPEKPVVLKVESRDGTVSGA
Voltage-gated inwardly rectifying potassium channel KCNH2 (Homo sapiens), sequence (Q12809 whole entry, looked up): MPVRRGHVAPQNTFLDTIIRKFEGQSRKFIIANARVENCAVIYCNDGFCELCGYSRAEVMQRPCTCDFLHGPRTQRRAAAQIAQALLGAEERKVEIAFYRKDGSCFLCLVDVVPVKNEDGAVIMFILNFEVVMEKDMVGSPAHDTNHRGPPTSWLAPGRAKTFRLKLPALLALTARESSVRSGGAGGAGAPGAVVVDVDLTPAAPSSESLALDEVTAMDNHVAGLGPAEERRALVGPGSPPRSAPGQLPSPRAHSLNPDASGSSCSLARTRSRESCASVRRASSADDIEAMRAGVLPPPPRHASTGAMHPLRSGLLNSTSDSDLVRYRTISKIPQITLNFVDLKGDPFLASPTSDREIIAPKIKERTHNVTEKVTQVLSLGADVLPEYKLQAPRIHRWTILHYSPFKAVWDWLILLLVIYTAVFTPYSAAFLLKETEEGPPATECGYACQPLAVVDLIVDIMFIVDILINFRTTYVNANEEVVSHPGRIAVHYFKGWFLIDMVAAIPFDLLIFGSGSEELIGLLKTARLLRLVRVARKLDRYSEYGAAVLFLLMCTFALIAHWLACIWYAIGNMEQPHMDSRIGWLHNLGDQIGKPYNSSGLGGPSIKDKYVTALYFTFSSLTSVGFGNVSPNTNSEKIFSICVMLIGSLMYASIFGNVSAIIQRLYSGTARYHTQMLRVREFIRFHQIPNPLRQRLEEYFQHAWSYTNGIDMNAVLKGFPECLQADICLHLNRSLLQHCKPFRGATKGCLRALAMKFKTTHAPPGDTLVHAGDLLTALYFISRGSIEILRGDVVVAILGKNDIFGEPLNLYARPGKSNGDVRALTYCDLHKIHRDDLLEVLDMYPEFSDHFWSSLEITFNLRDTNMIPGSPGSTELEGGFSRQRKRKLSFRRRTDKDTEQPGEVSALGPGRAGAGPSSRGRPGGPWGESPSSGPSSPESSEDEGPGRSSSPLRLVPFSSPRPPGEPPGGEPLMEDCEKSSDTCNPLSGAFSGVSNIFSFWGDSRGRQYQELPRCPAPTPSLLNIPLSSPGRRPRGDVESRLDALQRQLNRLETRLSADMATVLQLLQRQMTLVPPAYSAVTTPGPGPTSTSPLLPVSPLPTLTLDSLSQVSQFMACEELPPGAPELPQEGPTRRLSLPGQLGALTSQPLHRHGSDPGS
Nuclear receptor subfamily 1 group I member 2 (Homo sapiens), sequence (O75469 whole entry, looked up): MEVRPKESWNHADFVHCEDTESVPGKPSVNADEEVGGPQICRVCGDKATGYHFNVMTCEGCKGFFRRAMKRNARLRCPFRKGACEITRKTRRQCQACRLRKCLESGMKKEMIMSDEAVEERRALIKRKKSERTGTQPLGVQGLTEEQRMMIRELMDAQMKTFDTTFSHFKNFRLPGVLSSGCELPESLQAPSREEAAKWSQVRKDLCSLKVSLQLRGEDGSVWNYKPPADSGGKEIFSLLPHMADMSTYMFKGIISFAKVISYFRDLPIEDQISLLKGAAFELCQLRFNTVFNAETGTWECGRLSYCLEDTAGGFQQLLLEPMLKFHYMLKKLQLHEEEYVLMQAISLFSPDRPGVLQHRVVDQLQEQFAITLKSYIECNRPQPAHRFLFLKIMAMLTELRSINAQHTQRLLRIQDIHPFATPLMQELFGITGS
Cytochrome P450 2C19 (Homo sapiens), sequence (P33261 whole entry, looked up): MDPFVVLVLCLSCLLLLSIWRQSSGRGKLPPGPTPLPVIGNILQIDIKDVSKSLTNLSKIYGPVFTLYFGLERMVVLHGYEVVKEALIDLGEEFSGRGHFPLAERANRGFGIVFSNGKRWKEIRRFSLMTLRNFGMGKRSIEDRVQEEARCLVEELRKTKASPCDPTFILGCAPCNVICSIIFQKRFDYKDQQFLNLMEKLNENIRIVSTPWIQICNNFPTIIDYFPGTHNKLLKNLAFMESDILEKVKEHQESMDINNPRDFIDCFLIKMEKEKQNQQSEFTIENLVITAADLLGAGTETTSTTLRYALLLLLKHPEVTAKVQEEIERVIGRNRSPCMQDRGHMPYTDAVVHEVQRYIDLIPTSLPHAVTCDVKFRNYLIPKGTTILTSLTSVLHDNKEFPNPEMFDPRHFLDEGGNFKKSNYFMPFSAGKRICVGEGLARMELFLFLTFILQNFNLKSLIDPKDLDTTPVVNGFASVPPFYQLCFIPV
Cytochrome P450 2D6 (Homo sapiens), sequence (P10635 whole entry, looked up): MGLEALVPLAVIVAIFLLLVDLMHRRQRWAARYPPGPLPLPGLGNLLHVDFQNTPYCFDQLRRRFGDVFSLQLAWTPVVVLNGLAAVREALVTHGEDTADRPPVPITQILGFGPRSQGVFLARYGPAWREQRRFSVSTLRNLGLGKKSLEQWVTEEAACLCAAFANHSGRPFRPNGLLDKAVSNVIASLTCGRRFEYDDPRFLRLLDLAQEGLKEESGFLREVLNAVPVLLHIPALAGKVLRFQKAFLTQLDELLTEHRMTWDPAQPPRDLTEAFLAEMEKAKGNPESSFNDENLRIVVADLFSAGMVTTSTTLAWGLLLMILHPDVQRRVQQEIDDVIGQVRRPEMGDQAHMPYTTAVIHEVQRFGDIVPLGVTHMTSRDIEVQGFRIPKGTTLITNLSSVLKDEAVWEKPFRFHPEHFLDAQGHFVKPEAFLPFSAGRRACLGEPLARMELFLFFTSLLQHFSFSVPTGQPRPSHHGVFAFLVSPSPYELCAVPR
Cytochrome P450 1A2 (Homo sapiens), sequence (P05177 whole entry, looked up): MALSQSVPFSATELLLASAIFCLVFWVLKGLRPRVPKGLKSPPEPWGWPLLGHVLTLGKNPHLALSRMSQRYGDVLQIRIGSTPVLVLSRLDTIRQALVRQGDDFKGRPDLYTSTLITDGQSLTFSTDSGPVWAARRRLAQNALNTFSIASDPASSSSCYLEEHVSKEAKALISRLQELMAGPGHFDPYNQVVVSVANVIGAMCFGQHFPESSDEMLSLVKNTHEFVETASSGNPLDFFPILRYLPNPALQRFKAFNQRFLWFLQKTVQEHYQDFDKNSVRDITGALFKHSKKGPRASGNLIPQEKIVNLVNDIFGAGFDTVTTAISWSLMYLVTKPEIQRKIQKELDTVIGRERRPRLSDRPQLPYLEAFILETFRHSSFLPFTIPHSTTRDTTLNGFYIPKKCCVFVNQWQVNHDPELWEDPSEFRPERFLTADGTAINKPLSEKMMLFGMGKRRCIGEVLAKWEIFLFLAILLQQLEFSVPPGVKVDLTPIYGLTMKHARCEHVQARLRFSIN
Thyrotropin-releasing hormone receptor (Homo sapiens), sequence (P34981 whole entry, looked up): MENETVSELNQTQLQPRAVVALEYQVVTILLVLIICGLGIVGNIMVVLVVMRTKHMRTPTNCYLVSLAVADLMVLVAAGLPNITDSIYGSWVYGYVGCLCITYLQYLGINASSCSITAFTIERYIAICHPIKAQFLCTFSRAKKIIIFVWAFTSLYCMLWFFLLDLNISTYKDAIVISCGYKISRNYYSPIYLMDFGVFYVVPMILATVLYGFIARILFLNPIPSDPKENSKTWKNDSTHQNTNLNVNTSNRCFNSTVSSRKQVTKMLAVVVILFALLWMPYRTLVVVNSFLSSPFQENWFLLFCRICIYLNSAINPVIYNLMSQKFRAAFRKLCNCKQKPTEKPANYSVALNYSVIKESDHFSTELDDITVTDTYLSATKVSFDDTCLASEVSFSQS
Cytochrome P450 2C9 (Homo sapiens), sequence (P11712 whole entry, looked up): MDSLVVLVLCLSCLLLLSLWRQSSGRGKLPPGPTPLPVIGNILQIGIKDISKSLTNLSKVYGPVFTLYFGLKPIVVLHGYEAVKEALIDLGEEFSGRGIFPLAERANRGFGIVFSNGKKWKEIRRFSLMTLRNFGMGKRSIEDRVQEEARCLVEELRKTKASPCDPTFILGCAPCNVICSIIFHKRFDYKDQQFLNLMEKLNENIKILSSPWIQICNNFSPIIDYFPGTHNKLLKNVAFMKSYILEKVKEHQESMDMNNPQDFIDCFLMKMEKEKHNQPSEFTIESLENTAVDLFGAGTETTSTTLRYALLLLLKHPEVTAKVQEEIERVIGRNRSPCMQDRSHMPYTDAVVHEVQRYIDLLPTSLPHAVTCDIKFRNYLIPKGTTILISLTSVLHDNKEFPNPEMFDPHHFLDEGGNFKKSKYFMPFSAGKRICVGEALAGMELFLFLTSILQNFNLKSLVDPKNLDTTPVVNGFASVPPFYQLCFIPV
Nuclear receptor subfamily 1 group I member 2 (Rattus norvegicus), sequence (Q9R1A7 whole entry, looked up): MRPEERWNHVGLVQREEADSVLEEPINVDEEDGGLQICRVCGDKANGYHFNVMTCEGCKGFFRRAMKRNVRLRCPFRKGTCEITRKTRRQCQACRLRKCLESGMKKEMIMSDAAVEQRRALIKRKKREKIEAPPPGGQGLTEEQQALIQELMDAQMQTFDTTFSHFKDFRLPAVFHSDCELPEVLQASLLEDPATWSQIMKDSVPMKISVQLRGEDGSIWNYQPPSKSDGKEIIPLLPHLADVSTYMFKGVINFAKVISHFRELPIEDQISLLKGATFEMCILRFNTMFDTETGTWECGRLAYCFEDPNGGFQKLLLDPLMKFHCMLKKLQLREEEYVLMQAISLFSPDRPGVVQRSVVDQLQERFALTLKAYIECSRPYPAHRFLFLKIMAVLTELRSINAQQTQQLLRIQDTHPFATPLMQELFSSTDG

Cc1cc(C)c(C)cc1C
inactive: Potency [1] | outcome [2] | Potency [3] | outcome [4] | Potency [5] | Potency [6] | Potency [7] | outcome [8] | Potency [9] | Potency [10] | Potency [11] | Potency [12] | Potency [13] | Potency [14] | outcome [15] | Potency [16]

Cc1ccc2oc(=O)ccc2c1
inactive and 35.6 µM (active): Potency [12]
active: Potency [14] 32.6 µM and 31.7 µM
inactive: Potency [1] | outcome [2] | Potency [3] | Potency [5] | Potency [6] | outcome [8] | Potency [9] | Potency [11] | outcome [15] | Potency [16]
31.5 µM (active) and inactive: Potency [10]

CC1CCC(C(C)C)C(O)C1 (stereo unspecified)
inactive: Potency [1] | outcome [2] | Potency [3] | Potency [5] | Potency [6] | outcome [8] | Potency [9] | Potency [10] | Potency [11] | outcome [15] | Potency [16]
70.3 µM (active) and inactive: Potency [12]

CN(C)CCCN
inactive: Potency [1] | outcome [2] | outcome [4] | Potency [5] | Potency [6] | Potency [7] | outcome [8] | Potency [9] | Potency [10] | Potency [11] | Potency [12] | Potency [14] | outcome [15] | Potency [16]

O=S(=O)(O)c1ccc2ccccc2c1
inactive: Potency [1] | outcome [2] | Potency [3] | Potency [5] | Potency [6] | Potency [7] | outcome [8] | Potency [9] | Potency [10] | Potency [11] | Potency [12] | Potency [13] | Potency [14] | outcome [15] | Potency [16]

Nc1cc([N+](=O)[O-])ccc1O
39.9 µM (active) and inactive: Potency [12]
inactive: Potency [1] | outcome [2] | outcome [4] | Potency [6] | outcome [8] | Potency [10] | Potency [11] | outcome [15] | Potency [16]
active: Potency [5] 39.8 µM and 54.2 µM | Potency [9] 48.6 µM and 68.2 µM | Potency [13] 31.7 µM and 39.7 µM | Potency [14] 39.9 µM

CCCCCOC(C)=O
32.1 µM (active) and inactive: Potency [12]
inactive: Potency [1] | outcome [2] | outcome [4] | Potency [5] | Potency [6] | Potency [7] | outcome [8] | Potency [9] | Potency [10] | Potency [11] | Potency [14] | outcome [15] | Potency [16]

CC(=O)c1ccccc1
active: Potency [14] 32.9 µM
41.4 µM (active) and inactive: Potency [12]
inactive: Potency [1] | outcome [2] | Potency [3] | Potency [5] | Potency [6] | outcome [8] | Potency [9] | Potency [10] | Potency [11] | Potency [13] | outcome [15] | Potency [16]

CN(C)CCC(c1ccc(Cl)cc1)c1ccccn1 (stereo unspecified)
inactive: Potency [1] | outcome [2] | Potency [3] | Potency [6] | Potency [7] | outcome [8] | Potency [9]
active: Potency [5] 44.7 µM

CC1=C(C)S(=O)(=O)CCS1(=O)=O
69.7 µM (active) and inactive: Potency [12]
inactive: Potency [1] | outcome [2] | outcome [4] | Potency [6] | outcome [8] | Potency [10] | Potency [11] | Potency [14] | outcome [15] | Potency [16]

CC1CCC2CC1C2(C)C (stereo unspecified)
21.6 µM (active) and inactive: Potency [11]
inactive: Potency [1] | outcome [2] | Potency [3] | Potency [5] | Potency [6] | Potency [7] | outcome [8] | Potency [9] | Potency [10] | Potency [12] | Potency [14] | outcome [15]
inactive and 39.9 µM (active): Potency [16]

CC(c1cc2ccccc2s1)N(O)C(N)=O (stereo unspecified)
active: Potency [12] 31.7 µM | Potency [14] 8.94 µM and 11.5 µM | Potency [16] 20 µM
34.4 µM (active) and inactive: Potency [10]
inactive: Potency [1] | outcome [2] | outcome [4] | Potency [5] | Potency [6] | Potency [7] | outcome [8] | Potency [9] | max activation [17] 1.87% | outcome [18] | Potency [19] | Potency [11] | outcome [15]

O=C1CCC(N2C(=O)c3ccccc3C2=O)C(=O)N1 (stereo unspecified)
inactive: Potency [1] | outcome [2] | Potency [3] | outcome [4] | Potency [5] | Potency [6] | Potency [7] | outcome [8] | Potency [9] | Potency [10] | Potency [12] | Potency [13] | Potency [14] | outcome [15] | Potency [16]

CC(C)(C)[C@@H](O)[C@@H](Cc1ccc(Cl)cc1)n1cncn1
inactive: Potency [1] | outcome [2] | outcome [4] | Potency [5] | Potency [6] | outcome [8] | Potency [9] | Potency [14] | outcome [15]
active: Potency [10] 34.1 µM | Potency [11] 71 µM | Potency [12] 250 nM and 159 nM | Potency [16] 112 nM and 200 nM

Cc1ccc(S(N)(=O)=O)cc1
19.9 µM (active) and inactive: Potency [12]
28.1 µM (active) and inactive: Potency [16]
inactive: Potency [1] | outcome [2] | Potency [3] | outcome [4] | Potency [5] | Potency [6] | Potency [7] | outcome [8] | Potency [9] | Potency [10] | Potency [11] | Potency [14] | outcome [15]

O=C(OCCOCCOC(=O)c1ccccc1)c1ccccc1
inactive: Potency [1] | outcome [2] | Potency [3] | outcome [4] | Potency [5] | Potency [6] | Potency [7] | outcome [8] | Potency [9] | Potency [10] | Potency [11] | outcome [15] | Potency [16]
active: Potency [12] 35.5 µM and 39.9 µM | Potency [13] 8.91 µM and 14.2 µM | Potency [14] 5.01 µM and 8.94 µM
